# Biological target: T1, ETS2 (Homo sapiens, UniProt P15036 1-469)
# T1 sequence: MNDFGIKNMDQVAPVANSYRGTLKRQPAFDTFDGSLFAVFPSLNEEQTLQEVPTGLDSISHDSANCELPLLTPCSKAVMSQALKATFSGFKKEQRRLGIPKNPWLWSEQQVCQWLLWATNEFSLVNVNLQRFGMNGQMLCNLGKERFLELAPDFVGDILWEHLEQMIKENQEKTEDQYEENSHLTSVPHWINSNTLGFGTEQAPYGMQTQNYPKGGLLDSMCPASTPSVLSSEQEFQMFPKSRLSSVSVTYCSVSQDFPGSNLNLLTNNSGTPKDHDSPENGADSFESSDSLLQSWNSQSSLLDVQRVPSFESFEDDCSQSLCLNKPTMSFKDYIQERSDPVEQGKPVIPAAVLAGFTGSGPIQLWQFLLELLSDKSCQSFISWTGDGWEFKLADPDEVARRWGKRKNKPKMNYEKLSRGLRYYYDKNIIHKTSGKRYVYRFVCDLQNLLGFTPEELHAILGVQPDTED
# Assay: DAPPL (digital affinity profiling via proximity ligation, sequencing); 10 mM Tris-HCl pH 7.5, 50 mM NaCl, 1 mM DTT, 4% glycerol, room temperature, 30 min; GST-TFs on glutathione beads, 16-mer random dsDNA library, 0.1% formaldehyde crosslink after washing; high values mean tight binding
# Conditions: protein: recombinant; tags: N-terminal GST; dsDNA, one strand shown
# How it was run: (§1)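 Human transcription factors fused to GST were expressed in yeast, captured on glutathione beads, given DNA barcodes and pooled with a GST-only negative control. Pools were incubated with 200 nmole of a 16-mer random double-stranded DNA library in Tris/NaCl/DTT/glycerol buffer at room temperature for 30 min. They were then washed, crosslinked with 0.1% formaldehyde, proximity-ligated (BsaI/T4 ligase, 1 h, 37 °C), PCR-amplified and sequenced on an Illumina NextSeq500. Binding signal is each 6-mer's read frequency for a factor divided by its frequency for the GST control.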
row,Sequence,binding signal
1,CCTACT,"1.7 fold enrichment (6-mer frequency, TF over GST control)"
2,TCCTAG,"1.26 fold enrichment (6-mer frequency, TF over GST control)"
3,GCACTT,"1.76 fold enrichment (6-mer frequency, TF over GST control)"
4,TATCAT,"1.13 fold enrichment (6-mer frequency, TF over GST control)"
5,ATAGTA,"1.06 fold enrichment (6-mer frequency, TF over GST control)"
6,TCATCC,"1.35 fold enrichment (6-mer frequency, TF over GST control)"
7,CCATAA,"1.22 fold enrichment (6-mer frequency, TF over GST control)"
8,TACGCG,"1.14 fold enrichment (6-mer frequency, TF over GST control)"
9,TAATCT,"1.43 fold enrichment (6-mer frequency, TF over GST control)"
10,GCTTGC,"1.24 fold enrichment (6-mer frequency, TF over GST control)"
11,TTCGTT,"1.3 fold enrichment (6-mer frequency, TF over GST control)"
12,TCAACC,"1.22 fold enrichment (6-mer frequency, TF over GST control)"
13,TGCTAT,"1.52 fold enrichment (6-mer frequency, TF over GST control)"
14,CTACTC,"1.34 fold enrichment (6-mer frequency, TF over GST control)"
15,ATCAAC,"1.18 fold enrichment (6-mer frequency, TF over GST control)"
16,CTTGCG,"1.28 fold enrichment (6-mer frequency, TF over GST control)"
17,ATGTTC,"1.25 fold enrichment (6-mer frequency, TF over GST control)"
18,ATGAGC,"1.26 fold enrichment (6-mer frequency, TF over GST control)"
19,AAATCA,"1.22 fold enrichment (6-mer frequency, TF over GST control)"
20,TGACCC,"1.38 fold enrichment (6-mer frequency, TF over GST control)"

row,Sequence,binding signal
1,TAAATT,"1.17 fold enrichment (6-mer frequency, TF over GST control)"
2,TCCTTG,"1.28 fold enrichment (6-mer frequency, TF over GST control)"
3,CCATAT,"1.22 fold enrichment (6-mer frequency, TF over GST control)"
4,CTAACT,"1.35 fold enrichment (6-mer frequency, TF over GST control)"
5,CTGCTT,"1.63 fold enrichment (6-mer frequency, TF over GST control)"
6,AATTAC,"1.36 fold enrichment (6-mer frequency, TF over GST control)"
7,TGTGCT,"1.12 fold enrichment (6-mer frequency, TF over GST control)"
8,ATACAA,"1.19 fold enrichment (6-mer frequency, TF over GST control)"
9,TTACTA,"1.2 fold enrichment (6-mer frequency, TF over GST control)"
10,ACTCGT,"1.27 fold enrichment (6-mer frequency, TF over GST control)"
11,AAACAA,"1.32 fold enrichment (6-mer frequency, TF over GST control)"
12,AAAAAG,"1.23 fold enrichment (6-mer frequency, TF over GST control)"
13,CCCGAT,"1.23 fold enrichment (6-mer frequency, TF over GST control)"
14,TATTCA,"1.34 fold enrichment (6-mer frequency, TF over GST control)"
15,CAATTA,"1.16 fold enrichment (6-mer frequency, TF over GST control)"
16,CTTTTG,"1.45 fold enrichment (6-mer frequency, TF over GST control)"
17,ACGTCC,"1.64 fold enrichment (6-mer frequency, TF over GST control)"
18,CCCTTC,"1.37 fold enrichment (6-mer frequency, TF over GST control)"
19,ATGACA,"1.33 fold enrichment (6-mer frequency, TF over GST control)"
20,AATCAA,"1.18 fold enrichment (6-mer frequency, TF over GST control)"

# Biological target: T2, SPDEF (Homo sapiens, UniProt O95238 1-335)
# T2 sequence: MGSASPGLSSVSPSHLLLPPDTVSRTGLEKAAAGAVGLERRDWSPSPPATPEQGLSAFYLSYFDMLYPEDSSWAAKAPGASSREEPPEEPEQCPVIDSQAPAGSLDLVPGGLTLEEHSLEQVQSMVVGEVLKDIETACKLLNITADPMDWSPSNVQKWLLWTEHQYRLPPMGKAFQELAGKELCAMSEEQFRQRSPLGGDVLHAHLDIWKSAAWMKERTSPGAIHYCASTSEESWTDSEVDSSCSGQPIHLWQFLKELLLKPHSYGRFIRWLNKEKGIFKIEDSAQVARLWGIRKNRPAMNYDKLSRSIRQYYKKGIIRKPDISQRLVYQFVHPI
# Assay: as above
# Conditions: protein: recombinant; tags: N-terminal GST; dsDNA, one strand shown
# How it was run: as §1
row,Sequence,binding signal
1,CCTACT,"1.49 fold enrichment (6-mer frequency, TF over GST control)"
2,TCCTAG,"1.4 fold enrichment (6-mer frequency, TF over GST control)"
3,GCACTT,"1.91 fold enrichment (6-mer frequency, TF over GST control)"
4,TATCAT,"1.09 fold enrichment (6-mer frequency, TF over GST control)"
5,ATAGTA,"1.07 fold enrichment (6-mer frequency, TF over GST control)"
6,TCATCC,"1.85 fold enrichment (6-mer frequency, TF over GST control)"
7,CCATAA,"1.12 fold enrichment (6-mer frequency, TF over GST control)"
8,TACGCG,"1.23 fold enrichment (6-mer frequency, TF over GST control)"
9,TAATCT,"1.34 fold enrichment (6-mer frequency, TF over GST control)"
10,GCTTGC,"1.22 fold enrichment (6-mer frequency, TF over GST control)"
11,TTCGTT,"1.39 fold enrichment (6-mer frequency, TF over GST control)"
12,TCAACC,"1.2 fold enrichment (6-mer frequency, TF over GST control)"
13,TGCTAT,"1.48 fold enrichment (6-mer frequency, TF over GST control)"
14,CTACTC,"1.29 fold enrichment (6-mer frequency, TF over GST control)"
15,ATCAAC,"1.06 fold enrichment (6-mer frequency, TF over GST control)"
16,CTTGCG,"1.25 fold enrichment (6-mer frequency, TF over GST control)"
17,ATGTTC,"1.3 fold enrichment (6-mer frequency, TF over GST control)"
18,ATGAGC,"1.12 fold enrichment (6-mer frequency, TF over GST control)"
19,AAATCA,"1.12 fold enrichment (6-mer frequency, TF over GST control)"
20,TGACCC,"1.49 fold enrichment (6-mer frequency, TF over GST control)"

# Source: PMC7862700, “An all-to-all approach to the identification of sequence-specific readers for epigenetic DNA modifications on cytosine”
